D1 ag: Allosteric Agonists of the Human D1 Dopamine Receptor: qHTS; D(1A) dopamine receptor (Homo sapiens), P21728; HEK293 T-REx D1 cells, calcium flux, agonist mode; activation, % at 2 µM; actives 1% (n = 360,000); AID 504660, 2011; also: 0% is about no effect
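Agonism was scored from calcium flux recorded over 180 s (1 read/s) after pintool compound addition, following a 10-cycle baseline. Cells were inducible force-coupled HEK293 TREx D1, plated overnight at 30 C and loaded with no-wash calcium dye.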
TRHR ag: qHTS for Small Molecule Agonists and Allosteric Enhancers of Human TRH Receptor: Primary Screen for Agonists | Thyrotropin-releasing hormone receptor (Homo sapiens), P34981 | TRHR cells, calcium flux fluo-8, FDSS agonist mode | activation, % at 2 µM | actives 0.18% (n = 360,000) | AID 493084, 2011; also: 0% is about no effect
Target sequence (P34981 whole entry, looked up): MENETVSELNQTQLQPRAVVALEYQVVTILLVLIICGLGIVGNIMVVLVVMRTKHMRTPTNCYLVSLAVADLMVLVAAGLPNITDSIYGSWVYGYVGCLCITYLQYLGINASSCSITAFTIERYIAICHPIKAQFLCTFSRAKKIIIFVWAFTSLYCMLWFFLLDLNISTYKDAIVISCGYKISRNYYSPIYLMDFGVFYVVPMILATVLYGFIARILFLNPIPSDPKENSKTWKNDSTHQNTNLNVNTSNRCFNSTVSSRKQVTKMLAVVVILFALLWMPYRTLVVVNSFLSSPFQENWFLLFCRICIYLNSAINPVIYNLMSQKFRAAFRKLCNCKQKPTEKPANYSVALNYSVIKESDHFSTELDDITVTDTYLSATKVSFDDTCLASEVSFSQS
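Fluo-8-loaded TRHR cells; 10 s baseline, compound added, kinetic Ca2+ fluorescence read 1/s, agonist mode.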
TRHR PAM: qHTS for Small Molecule Agonists and Allosteric Enhancers of Human TRH Receptor: Primary Screen for Enhancers; Thyrotropin-releasing hormone receptor (Homo sapiens), P34981; TRHR cells, fluo-8 calcium fluorescence, EC20 TRH enhancement; enhancement, % at 2 µM; actives 0.66% (n = 360,000); AID 493056, 2011; in the data active = enhancement above about 30%; also: 0% is about no effect
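TRHR-expressing cells loaded with fluo-8 calcium dye were read kinetically (ex 480/em 530) during compound addition, then stimulated with an EC20 of TRH (10 nM final). Enhancement of the Gq-mediated intracellular calcium response was scored.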
D1 antagonist: Antagonist of Human D 1 Dopamine Receptor: qHTS; D(1A) dopamine receptor (Homo sapiens), P21728; HEK293 TREx D1 cells, calcium flux, dopamine EC80; hits give low values; activity change, negative = inhibition, % at 10 µM; actives 3.2% (n = 360,000); AID 504652, 2011; in the data active = activity change below about -30%; also: % is scaled to controls: 0 for no effect and ±100 for the full control effect
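Inducible Hek293 Trex D1 cells (tetracycline, overnight, 30 C). Calcium dye 30–90 min RT. Antagonist mode: EC80 dopamine added after 180 s compound read.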
D1 potentiator: Potentiators of Human D1 Dopamine Receptor: qHTS; potentiation, % at 10 µM; actives 0.036% (n = 360,000); AID 504651, 2011; HEK293 TREx D1 cells, calcium flux, dopamine EC20 potentiation; in the data active = potentiation above about 30%; also: 0% is about no effect
An asterisk follows results filed as active; / = not tested or not shown; ! = a repeat was not active. Only some compounds are listed: those with a hit (about 4.7% of all), similar ones and a draw of the others. Rule as the data show it, unless noted: active = activation above about 30%; inactive = the rest.

SMILES	D1 ag	TRHR ag	TRHR PAM	D1 antagonist	D1 potentiator
Cc1ccc(C(=O)CSc2nc(-c3ccccc3)ccc2C#N)cc1	36*	11	-3	-11	-2
O=C(NCC(c1ccc2c(c1)OCO2)N1CCN(c2ccccc2)CC1)c1ccccc1F (stereo unspecified)	2	1	-6	0	1
Cn1c2cc(S(C)(=O)=O)sc2c2cnn(Cc3ccccc3F)c(=O)c21	7	0	1	-24	18
COC(=O)c1ccc(CSc2ccc3nnc(-c4cccc(F)c4)n3n2)o1	-1	0	-3	-30*	0
CCCOc1ccc(C(=O)N(Cc2ccc(N(C)C)cc2)CC2CCCO2)cc1 (stereo unspecified)	7	-1	17	-14	-2
COc1ccc(-c2ncn(CCC#N)c2[N+](=O)[O-])cc1	3	-1	33*	7	-1
CCOCCc1nn2c(=O)cc(COC(=O)c3ccccc3NC(=O)c3ccccc3F)nc2s1	1	1	-4	0	-1
COC(=O)c1ccc(CN2C(=O)c3ccccc3C2=O)cc1	1	-1	-7	4	2
Cc1cccc(Cn2c(=O)n(Cc3ccccc3)c(=O)c3oc4ccccc4c32)c1	1	-1	-2	3	-4
COc1cccc(N2CCN(S(=O)(=O)c3ccc4c(c3)NC(=O)CS4)CC2)c1	3	0	-4	-32*	-2
CC(C)c1ccc(NC(=O)c2cc(S(=O)(=O)N(C)C3CCCCC3)ccc2F)cc1	3	0	8	-5	0
Cn1c(=O)oc2cc(S(=O)(=O)N3CCC(C(=O)N4CCN(c5cccc(Cl)c5)CC4)CC3)ccc21	19	-2	0	-31*	-4
O=C1c2ccccc2C(=O)N1CCN1CCCCC1	8	0	-8	-11	-1
CCc1ccc(NC(=O)c2ccc3c(c2)c(C)c(C)n3Cc2ccccc2)cc1	1	0	0	13	-4
Cc1sc2ncnc(SCC(=O)N3CCCC(C(F)(F)F)C3)c2c1C (stereo unspecified)	1	1	-2	-38*	6
Clc1cccc(CSc2ccc(-c3cccs3)nn2)c1	45*	0	2	-3	-3
CC(=O)Nc1ccc(-c2cc(C(=O)O)c3c(-c4ccccc4)[nH]nc3n2)cc1	1	0	-4	-39*	0
COc1ccc(S(=O)(=O)N2CCN(Cc3cc(OC)c(O)c(OC)c3)CC2)cc1	1	0	-2	11	-2
Nc1nonc1-n1nnc(C(=O)N/N=C/c2ccc(Br)cc2)c1-c1ccc2c(c1)OCO2	47*	0	12	59	6
CCC(=O)Nc1cc(-c2cccc(C)c2)nn1-c1ccccc1	0	0	6	9	0
COC(=O)C1=C(C)N(Cc2ccc(OC)cc2)C(=O)/C1=C\c1ccco1	2	0	-4	-34*	-10
COc1ccc2c(c1)c1c(c(=O)n(-c3ccc(F)c(Cl)c3)c(=O)n1Cc1ccccc1C)n2C	0	1	-1	7	0
COCCCn1c(=N)c(C(=O)NC2CCCC2)cc2c(=O)n3ccccc3nc21	-2	0	4	8	-1
CC(=O)c1ccc(NC(=O)/C=C/c2ccc(C)o2)cc1	1	-1	1	-2	-4
COC(=O)Cc1ccc(NC(=S)NCCC(C)C)cc1	11	0	0	-28	-2
CCNC(=O)COC(=O)c1cc(C)n(-c2ccccc2)c1C	8	-1	7	-55*	0
CN(C(=O)CN1C(=O)NC2(CCc3ccccc32)C1=O)C1CCS(=O)(=O)C1 (stereo unspecified)	-2	-1	-2	-31*	0
CCOc1ccccc1CNCc1c(C(=O)O)n(Cc2ccc(F)cc2)c2cc(C)ccc12	0	0	-1	18	9
COc1ccccc1NS(=O)(=O)c1cccc(C(=O)OCC(=O)Nc2cc(C)on2)c1	2	1	0	-32*	-6
